Experimental data taken from publication PMC4336329 (PLoS ONE, 2015).
Among all 310,000 compounds or so, about 14,000 (4.5%) showed an effect of 50% or more. Effects have a minus sign here. What follows is part of a selection rich in strong results, with near analogues and random picks from the rest.

Target: human ether-à-go-go-related gene (hERG) potassium channel (human, UniProt Q12809)
Test: primary screen, population patch clamp on CHO cells stably expressing hERG; higher = less effect of the substance
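Further: peak tail current of the secondary pulse compared with the same well before compound.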

Chain of human ether-à-go-go-related gene (hERG) potassium channel (Q12809 whole entry, looked up): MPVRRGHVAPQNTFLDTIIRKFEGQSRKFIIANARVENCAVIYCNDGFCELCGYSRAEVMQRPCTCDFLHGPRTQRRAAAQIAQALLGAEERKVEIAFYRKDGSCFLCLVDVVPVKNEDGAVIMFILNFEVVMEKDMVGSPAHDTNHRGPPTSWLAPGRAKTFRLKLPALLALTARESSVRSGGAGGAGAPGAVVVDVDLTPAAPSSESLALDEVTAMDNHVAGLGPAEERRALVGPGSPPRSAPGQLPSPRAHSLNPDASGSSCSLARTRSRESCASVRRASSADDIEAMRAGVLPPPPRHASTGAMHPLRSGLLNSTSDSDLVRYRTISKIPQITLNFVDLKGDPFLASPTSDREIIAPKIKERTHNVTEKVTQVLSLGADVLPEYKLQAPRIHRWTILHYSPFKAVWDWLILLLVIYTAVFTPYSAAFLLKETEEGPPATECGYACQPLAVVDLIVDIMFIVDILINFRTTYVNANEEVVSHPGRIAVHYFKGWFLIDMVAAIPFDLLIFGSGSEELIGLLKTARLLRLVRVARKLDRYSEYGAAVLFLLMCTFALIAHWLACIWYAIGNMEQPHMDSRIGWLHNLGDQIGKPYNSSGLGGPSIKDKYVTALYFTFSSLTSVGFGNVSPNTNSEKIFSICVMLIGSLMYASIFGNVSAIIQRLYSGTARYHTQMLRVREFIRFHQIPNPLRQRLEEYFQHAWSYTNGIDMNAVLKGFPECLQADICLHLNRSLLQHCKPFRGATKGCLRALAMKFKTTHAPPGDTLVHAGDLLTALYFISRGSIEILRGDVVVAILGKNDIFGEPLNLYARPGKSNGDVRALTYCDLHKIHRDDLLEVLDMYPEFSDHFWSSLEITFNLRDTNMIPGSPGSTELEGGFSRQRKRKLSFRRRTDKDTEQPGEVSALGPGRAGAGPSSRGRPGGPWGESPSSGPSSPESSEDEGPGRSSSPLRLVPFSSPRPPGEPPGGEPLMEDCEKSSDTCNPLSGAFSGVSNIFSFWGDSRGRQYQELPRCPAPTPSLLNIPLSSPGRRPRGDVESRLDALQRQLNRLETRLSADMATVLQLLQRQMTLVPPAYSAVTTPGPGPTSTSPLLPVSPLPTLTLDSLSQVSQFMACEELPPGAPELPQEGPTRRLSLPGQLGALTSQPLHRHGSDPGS

In order of rising “hERG current change (%, negative = inhibition) at 10uM” value:
1. O=C(O)c1ccc(N2C(=O)c3cccc(Oc4ccc(Cl)cc4)c3C2=O)cc1  -80.7%
2. Cc1cc(C)nc(SCc2nnc(SCc3ccc([N+](=O)[O-])cc3)n2Cc2ccco2)n1  -80.6%
3. CCOc1ccc(-n2c(Cc3ccccc3)nnc2SCc2c(C)noc2C)cc1  -74.1%
4. CC(C)OC(=O)CSc1nnc(COc2ccc([N+](=O)[O-])cc2)n1C  -69.9%
5. Cc1sc2ncnc(Oc3ccc(-n4ccnc4)cc3)c2c1C  -68.4%
6. COc1ccc(-n2c(Cc3ccccc3)nnc2SCc2ccc([N+](=O)[O-])cc2)cc1  -68.4%
7. CC(=O)NC(=S)Nc1cc(C(=O)O)ccc1Cl  -64.9%
8. COC(=O)[C@@]1(Cc2ccc(F)cc2)[C@H]2c3cc(C(=O)N(C)C)n(CCc4ccccn4)c3C[C@H]2CN1C(=O)c1ccccc1  -64.8%
9. COC(=O)[C@@]1(Cc2ccc(F)cc2)[C@H]2c3cc(C(=O)N4CCCC4)n(CCc4ccccn4)c3C[C@H]2CN1C(=O)c1ccccc1  -64.1%
10. COc1ccc(CC(=O)NCc2nnc(SCc3ccc([N+](=O)[O-])cc3)n2C)cc1  -63.6%
11. COc1ccc(NCc2nnc(SCC(=O)Nc3ccc(OC)cc3)n2C)cc1  -62.3%
12. CCn1c(Cc2ccccc2)nnc1SCc1ccc([N+](=O)[O-])cc1  -57.1%
13. COCCn1c(Cc2ccccc2)nnc1SCc1ccc([N+](=O)[O-])cc1  -55%
14. C=CCn1c(SCc2ccc([N+](=O)[O-])cc2)nnc1C(C)NC(=O)c1ccccc1 (stereo not shown)  -54.5%
15. COc1ccc(-n2c(Cc3ccccc3)nnc2SCC(=O)N2CCCc3ccccc32)cc1  -53.9%
16. COC(=O)[C@@]1(Cc2ccc(F)cc2)[C@H]2c3cc(C(=O)N(C)C)n(Cc4ccccn4)c3C[C@H]2CN1C(=O)c1ccccc1  -53.4%
17. O=[N+]([O-])c1ccc(CSc2nnc(Cc3ccccc3)n2-c2ccc(F)cc2)cc1  -48.7%
18. COC(=O)CSc1nnc(COc2ccc([N+](=O)[O-])cc2)n1C  -47.6%
19. CN(C)C(CNC(=O)CCCN1C(=O)c2cccc3cccc(c23)C1=O)c1ccccc1 (stereo not shown)  -46.2%
20. COC(=O)[C@@]1(Cc2ccc(F)cc2)[C@H]2c3cc(C(=O)N(C)C)n(Cc4ccc(OC)c(OC)c4)c3C[C@H]2CN1C(=O)c1ccccc1  -42.6%
21. Cc1cccc(-n2c(Cc3ccccc3)nnc2SCc2ccc([N+](=O)[O-])cc2)c1  -37.6%
22. CCc1ccc(-n2c(SCc3c(C)noc3C)nnc2-c2ccncc2)cc1  -36.6%
23. COC(=O)[C@@]1(Cc2ccc(F)cc2)[C@H]2c3cc(C(=O)N(C)C)n(CCSCCO)c3C[C@H]2CN1C(=O)c1ccccc1  -34.4%
24. CCn1c(SCc2ccc([N+](=O)[O-])cc2)nnc1C(C)NC(=O)c1ccc(C)cc1 (stereo not shown)  -33.6%
25. CC(C)NC(=O)C(=O)NCCN1CCN(S(=O)(=O)c2ccc(Cl)cc2)CC1  -33.3%
26. CCn1c(SCc2ccc([N+](=O)[O-])cc2)nnc1C(C)NC(=O)c1ccccc1Br (stereo not shown)  -27.6%
27. COc1ccc(-n2c(SCc3ccc([N+](=O)[O-])cc3)nnc2-c2ccccc2)cc1  -24.4%
28. CCn1c(Cc2ccccc2)nnc1SCC(=O)c1cccc([N+](=O)[O-])c1  -24%
29. COC(=O)[C@@]1(Cc2ccc(F)cc2)[C@H]2c3cc(C(=O)N4CCCC4)n(CCc4ccc(O)c(O)c4)c3C[C@H]2CN1C(=O)c1ccccc1  -15.5%
30. COc1ccc(-n2c(Cc3cccn3C)nnc2SCC(=O)N2CCCc3ccccc32)cc1  -13.9%
31. CCOc1ccc(-n2c(COc3ccccc3)nnc2SCC(N)=O)cc1  -13.8%
32. CS(=O)(=O)Nc1ccc(C(=O)Nc2ccc(S(=O)(=O)N3CCCC3)cc2)cc1  -13.7%
33. COC(=O)[C@@]1(Cc2ccc(F)cc2)[C@H]2c3cc(C(=O)N(C)C)n(Cc4ccccc4)c3C[C@H]2CN1C(=O)c1ccccc1  -13.3%
34. COc1ccc(NCc2nnc(SCC(=O)Nc3ccccc3)n2C)cc1  -12.5%
35. COc1ccc(OCC(=O)N/N=C2\CCCCc3ccccc32)cc1  -12.3%
36. Cc1cc(C(F)F)n2nc(C(=O)Nc3ccc(S(=O)(=O)NC45CC6CC(CC(C6)C4)C5)cc3)nc2n1  -8.28%
37. Cc1cc(C)nc(SCc2nnc(SCC(N)=O)n2Cc2ccco2)n1  -7.19%
38. CC[n+]1ccc(/C=C/c2c[nH]c3ccccc23)cc1.[Cl-]  -6.54%
39. COc1ccc(C2C(C#N)=C(N)Oc3c2c(C)nn3-c2ccccc2)cc1Cn1nc(C)c([N+](=O)[O-])c1C (stereo not shown)  -4.96%
40. COc1ccc(CC(=O)NCc2nnc(SCC(=O)c3ccc(OC)cc3)n2C)cc1  -3.61%
41. Cc1ccc(S(=O)(=O)NC2OC(=O)C(Cl)=C2Cl)cc1 (stereo not shown)  -3.55%
42. COc1ccc(OCc2nnc(SCC(=O)N3CCCc4ccccc43)n2-c2ccc(C)cc2)cc1  -3.12%
43. COC(=O)[C@@]1(Cc2ccc(F)cc2)[C@H]2c3cc(C(=O)N(C)C)n(CCc4ccc(OC)c(Br)c4)c3C[C@H]2CN1C(=O)c1ccccc1  -2.99%
44. O=C(COc1ccc(-c2ccccc2)cc1)NNC(=O)Nc1ccccc1  -2.73%
45. CC(C)N1CC(C(=O)Nc2ccc(Br)c(Cl)c2)CC1=O (stereo not shown)  -2.34%
46. CC/C(=N\NC(=O)c1ccc(-c2ccccc2)cc1)C12CC3CC(CC(C3)C1)C2  0.121%
47. CN1CCC(N(C)S(=O)(=O)c2ccc(NC(=O)COc3ccc(F)cc3)cc2)CC1  0.996%
48. Cn1c(COc2ccc([N+](=O)[O-])cc2)nnc1SCC(N)=O  1.54%
49. Nc1c(Cl)ncnc1N/N=C/c1ccnc2ccccc12  1.91%
50. CCOC(=O)CNC(=O)c1cnn2cccnc12  2.78%
51. COC(=O)c1scc(C)c1NC(=O)Nc1ccccc1  3.91%
52. COC(=O)[C@@]1(Cc2ccc(F)cc2)[C@H]2c3cc(C(=O)N4CCCC4)n(CCc4c[nH]c5ccc(OC)cc45)c3C[C@H]2CN1C(=O)c1ccccc1  3.92%
53. NC(=O)c1c(-c2cccs2)csc1N  3.94%
54. Cc1sc2ncnc(N)c2c1C  4.12%
55. Cc1c(C(=O)N(C)CCCCN2CCOCC2)oc2c(F)cccc12  4.14%
56. CC(C)(C)C(=O)NC(=S)Nc1cc(C(=O)O)ccc1Cl  4.5%
57. Cc1cc(/C=C(/C#N)C(=O)O)c(C)n1CCC(C)C  4.68%
58. Cc1cccc(N2C(=O)c3cccc(Oc4ccc(Cl)cc4)c3C2=O)c1  4.76%
59. COc1nc(NC2CCCCC2)nc(N2CCCCCC2)n1  4.84%
60. COc1ccc(CC(=O)NCc2nnc(SCc3ccc(C)cc3)n2C)cc1  5.49%
61. COCCn1c(Cc2ccccc2)nnc1SCC(=O)Nc1ccccc1  5.83%
62. COCCN(C(C)=O)c1nnc(-c2cnccn2)s1  6.11%
63. CC1CC(C)CN(CCCNC(=O)c2c(O)nc3ccccn3c2=O)C1 (stereo not shown)  6.75%
64. C/C=C/c1ccc(OCC(=O)Nc2ccc(C(N)=O)cc2)c(OC)c1  7.23%
65. COC(=O)CSc1nnc(CSc2nc(C)cc(C)n2)n1Cc1ccco1  7.23%
66. COCCNC(=O)C(=O)N/N=C(\C)CC(=O)Nc1cccnc1  8.89%
67. Cc1cc(C)nc(NC2=NCC(=O)N2c2ccccc2Br)n1  8.96%
68. O=S(=O)(Cc1ccccc1)N1CCn2c(nc3ccccc32)C1  9.91%
69. CC(=O)Nc1ccc(S(=O)(=O)N2CCCC2C(=O)Nc2ccc(F)cc2)cc1 (stereo not shown)  11.2%
70. CCCCC(=O)NC(=S)Nc1cc(C(=O)O)ccc1Cl  11.2%
71. Cc1nc(NC(=O)c2ccccc2)sc1-c1csc(NCCc2ccccc2)n1  12%
72. CCOc1ccc(N/C(N)=N/c2nc(CSc3nnc(C)s3)cc(=O)[nH]2)cc1  12.5%
73. COC(=O)c1nc2ccccn2c1F  13.2%
74. CNC(=O)Nc1cc(C(F)(F)F)cc(C(F)(F)F)c1  14.3%
75. COCCn1c(Cc2ccccc2)nnc1SCC(=O)N(C)C  14.3%
76. Cc1nn(-c2ccccc2)c(Cl)c1/C=N/NC(=O)c1ccccc1F  14.6%
77. O=C(c1ccc(Cl)cc1)N1CCCOC1  15.2%
78. Cc1ccc2cccc(Oc3ncnc4sc(C)c(C)c34)c2n1  15.3%
79. COC(=O)C1=C(C)NC2=C(C(=O)CC(C)(C)C2)C1c1cnn(C)c1C (stereo not shown)  15.6%
80. O=C(O)c1cccc(N2C(=O)c3cccc(Oc4ccc(Cl)cc4)c3C2=O)c1  16.2%
81. COc1cc(C(=O)NCc2nnc(SCC(=O)NCc3ccccc3)o2)cc(OC)c1OC  17.6%
82. COc1ccc(NC(=O)CSc2nnc(CNc3ccc(C)cc3)n2C)cc1  25.2%
